High-throughput results as filed in PubChem BioAssay.
In the library only some 6.9% were active in any assay of this set; here they are far more common.
VDR inh – Inhibitors of the vitamin D receptor (VDR): qHTS; Vitamin D3 receptor (Homo sapiens), P11473; Potency, µM, without a hit: max response, negative = inhibition, usual class: inhibitors; hit rate 0.93% among 400,000; VDR-SRC2-3 peptide fluorescence polarization, 2 h; also: % is scaled to controls: 0 for no effect and ±100 for the full control effect
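FP read-out; VDR + SRC2-3 coactivator peptide; 23 nl compound by pintool; 2 h RT incubation; reagents held at 4 deg C, protected from light.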
HP1b binding inh – HTS for Inhibitors of HP1-beta Chromodomain Interactions with Methylated Histone Tails | Chromobox protein homolog 1 (Homo sapiens), P83916 | AlphaScreen HP1-beta / biotin-H3K9me3 peptide binding | Potency, µM (series often up to 114 µM), for inactives: at the highest dose activity change, negative = inhibition, hits mostly inhibitors | hit rate 0.56% among 390,000 | AID 540317, 2011; also: nearly all actives have a fitted effect of over 70% in size
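AlphaScreen: HP1-beta (50 nM) preformed 30 min with biotin-H3(1-18)K9me3 peptide (50 nM) in PBS pH 7.4, 0.01% Tween-20. Compound added for 30 min at RT, then streptavidin donor/nickel chelate acceptor beads (10 ug/mL) for 30 min.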
L3MBTL1 inh – qHTS Assay for the Inhibitors of L3MBTL1; Potency, µM (series often up to 57.1 µM), for the others: at the top dose activity, negative = inhibition, most hits filed as inhibitors; AlphaScreen L3MBTL1–H3K9me1 peptide binding; hit rate 0.66% among 230,000; Lethal(3)malignant brain tumor-like protein 1 (Homo sapiens), Q9Y468; AID 485360, 2010; also: % is scaled to controls: 0 for no effect and ±100 for the full control effect; nearly all actives have a fitted effect of over 60% in size
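AlphaScreen assay: L3MBTL1 (50 nM final) was preincubated 30 min at room temperature with biotinylated H3(1-15)K9me1 peptide (75 nM final), then 30 min with library compounds; streptavidin donor and nickel chelate acceptor beads (10 ug/mL final) added, 30 min dark.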
JMJD2A Tudor – qHTS Assay for Inhibitors of JMJD2A-Tudor Domain | Potency, µM (top dose mostly 114 µM), without a hit: at the highest dose activity change, negative = inhibition, most hits filed as inhibitors | AlphaScreen JMJD2A-Tudor / H3K4me3 peptide binding | hit rate 4.4% among 390,000; also: % is scaled to controls: 0 for no effect and ±100 for the full control effect; nearly all actives have a fitted effect of over 50% in size
BAZ2B inh – qHTS Assay for Inhibitors of BAZ2B | Bromodomain adjacent to zinc finger domain protein 2B (Homo sapiens), Q9UIF8 | AlphaScreen BAZ2B-H3K14Ac peptide displacement | hit rate 4.4% among 360,000 | AID 504333, 2011 | Potency, µM (top dose mostly 114 µM), for the others: at the top dose activity change, negative = inhibition, actives largely listed as inhibitors; also: % is scaled to controls: 0 for no effect and ±100 for the full control effect; nearly all actives have a fitted effect of over 60% in size
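AlphaScreen displacement of biotin-H3(5-23)K14Ac peptide (50 nM final) from BAZ2B (50 nM final) in PBS pH 7.4, 0.01% Tween-20; complex preformed 30 min RT, then compounds (top 110 uM) 30 min RT, beads 20 min dark.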
PLK1 PBD block – qHTS for Inhibitors of PLK1-PDB (polo-like kinase 1 - polo-box domain): Primary Screen; AID 720504, 2013; Potency, µM, inactives show max response, negative = inhibition, most hits filed as inhibitors; Serine/threonine-protein kinase PLK1 (Homo sapiens), P53350; hit rate 2.8% among 360,000; Plk1 PBD binding of FITC phosphopeptide, fluorescence polarization; also: series mostly up to about 57 µM; % is scaled to controls: 0 for no effect and ±100 for the full control effect; nearly all actives have a fitted effect of over 65% in size
Target sequence (P53350 whole entry, looked up, the tested form may be a part): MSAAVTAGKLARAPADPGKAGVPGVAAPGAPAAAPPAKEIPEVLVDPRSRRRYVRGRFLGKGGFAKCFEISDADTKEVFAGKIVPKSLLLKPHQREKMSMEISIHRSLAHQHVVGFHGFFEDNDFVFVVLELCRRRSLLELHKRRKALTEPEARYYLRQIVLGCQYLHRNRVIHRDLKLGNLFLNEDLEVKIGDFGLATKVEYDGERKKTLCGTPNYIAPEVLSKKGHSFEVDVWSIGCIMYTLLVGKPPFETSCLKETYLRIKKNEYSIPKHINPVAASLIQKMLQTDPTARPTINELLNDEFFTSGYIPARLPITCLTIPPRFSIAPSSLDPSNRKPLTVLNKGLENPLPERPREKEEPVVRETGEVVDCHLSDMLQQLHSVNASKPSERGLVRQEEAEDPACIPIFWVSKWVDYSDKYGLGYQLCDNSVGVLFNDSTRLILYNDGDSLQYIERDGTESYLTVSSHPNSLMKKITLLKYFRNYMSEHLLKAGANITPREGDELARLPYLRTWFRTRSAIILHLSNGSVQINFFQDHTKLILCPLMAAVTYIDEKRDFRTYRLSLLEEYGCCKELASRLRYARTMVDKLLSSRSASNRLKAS
An asterisk follows results filed as active; ? = inconclusive; / = no result shown; ! = not confirmed by another sample; [ ] = dose if it differs, or a comment. Calls follow the shape of the dose curve; as a rule, active = well fitted curve in the direction sought with a large enough effect; inconclusive = small, poorly fitted or top-dose-only effect, or another doubt; inactive = no such curve, though single readings can be large; an effect the other way counts as inactive or inconclusive. Potency is read from the fitted curve at half-maximal effect.

SMILES	VDR inh	HP1b binding inh	L3MBTL1 inh	JMJD2A Tudor	BAZ2B inh	PLK1 PBD block
CN(C)CCCN1c2ccc3ccccc3c2Sc2cccc(Cl)c21	-20%	?	/	50µM*	/	-10%
O=C(NCc1cccs1)c1nn(-c2ccccc2F)nc1CO	13%	29%	/	-17%	-11%	/
O=C1c2cccc3c(O)ccc(c23)C(=O)N1Cc1ccco1	?	20%	?	-17%	-3%	4.7µM*
Cc1ccc(S(=O)(=O)N2CCOC23CCN(C(=O)C(=O)NCCC(C)C)CC3)cc1	0%	1%	-1%	-10%	4%	-3%
Cc1nn(C)c(Oc2cccc(Cl)c2)c1C#N	?	17%	-17%	20µM*	8%	8.4µM*
COc1cc(-c2nc3cnccn3c2Nc2ccc3c(c2)OCCO3)ccc1O	-11%	0%	-13%	-35%	2%	0%
COc1ccc(Cn2nnnc2C(c2ccccc2OC)N2CCC(C(N)=O)CC2)cc1 (stereo unspecified)	7%	15%	/	-5%	11%	-4%
CCN(CC)c1ccc(C2C(C(=O)OCCOC(C)C)=C(C)NC3=C2C(=O)CCC3)cc1 (stereo unspecified)	1%	-7%	-15%	?	50µM*	-5%
Cc1cccc(OCc2nc(-c3ccccn3)n[nH]2)c1	3%	46%	/	13µM*	8.9µM*	-3%
CCN1CCN(c2nnc(-n3cccc3C(=O)NCc3ccccc3OC)s2)CC1	8%	44%	/	-3%	3%	/
CC(=O)Oc1cc(C(=O)OCC(=O)NC23CC4CC(CC(C4)C2)C3)cc(OC(C)=O)c1OC(C)=O	4%	?	/	3.5µM*	/	-11%
CCN1C(=O)[C@H]2[C@@H](c3ccc(-c4ccc(F)cc4)c(OC)c3)N[C@@](Cc3ccccc3)(C(=O)OC)[C@H]2C1=O	-11%	27%	-1%	-25%	/	2%
O=C(NCCN1CCOCC1)c1cc(S(=O)(=O)Nc2ccccc2F)c(Cl)cc1Cl	-9%	32%	/	-7%[11.4 µM]	-34%	34µM*
Cc1cccc(CSc2ncc(Cl)c(C(=O)Nc3sc4c(c3C#N)CCCC4)n2)c1	7%	27%	/	2%	-5%	/
Cc1cccc(N2CCN(C(=O)CN3C(=O)COc4ccc(S(=O)(=O)N5CCCCCC5)cc43)CC2)c1C	18%	12%	/	-27%	-21%	/
CCCC(=O)Nc1nc(C)c(-c2csc(Nc3ccccc3OC)n2)s1	-8%	-11%	-2%	?	?	-20%
CC(C)C(C(=O)Nc1sc2c(c1C#N)CCCCC2)N1C(=O)c2ccccc2C1=O (stereo unspecified)	0%	11%	-5%	-28%	50µM*	-6%
c1cc2c3c(cccc3c1)C(N1CCOCC1)=N2	-13%	2%	1%	-14%	-2%	-17%
CCc1nnc(NS(=O)(=O)c2ccc(NC(=S)NC(=O)/C=C/c3ccccc3)cc2)s1	-30%	-29%	4%	79µM*	?	?
N#CC1=C(N)SC(N)=C(C#N)C1c1ccc([N+](=O)[O-])cc1	79µM*	-37%	-13%	56µM*	-37%	9.5µM*
CN(C)S(=O)(=O)c1cccc(NC(=O)c2sccc2-c2ccccc2)c1	-12%	37%	/	5%	-5%	5%
O=C(COc1ccc([N+](=O)[O-])cc1)NNC(=S)NC(=O)c1ccc(Br)cc1	?	?	44%	50µM*	2%	13µM*
Cc1nc2ccccc2c2oc(C(=O)N3CCN(c4ccc([N+](=O)[O-])cc4)CC3)cc12	5%	39%	/	-6%	0%	1%
Cc1ccc(NC(=O)C2CCC(CNS(=O)(=O)c3csc(C(N)=O)c3)CC2)cc1Cl (stereo unspecified)	13%	17%	/	2%	3%	/
O=c1[nH]c(CN2CCN(C/C=C/c3ccccc3)CC2)nc2cc(Cl)ccc12	0%	15%	/	?	-10%	0%
SMILES	VDR inh	HP1b binding inh	L3MBTL1 inh	JMJD2A Tudor	BAZ2B inh	PLK1 PBD block
CC(C)=C[C@@H]1C[C@H](C)[C@H]2CC[C@H](C)c3c(O)c(O)c(C)c1c32	?	?	-7%	40µM*	56µM*	?
CC1CCN(C2=C(NS(=O)(=O)c3ccccc3)C(=O)c3ccccc3C2=O)CC1	0%	14µM*	11µM*	14µM*	6.3µM*	-7%
COc1ccc(-c2cc(C(=O)Nc3ccn(Cc4ccc(C)cc4)n3)no2)cc1OC	-5%	15%	/	-14%	1%	/
c1ccc(N=c2nc(-c3ccccc3)n(-c3ccccc3)s2)cc1	-9%	-26%[57 µM]	/	-33%[57.1 µM]	/	/
CCOc1ccc(C2c3c(ncn(-c4ccccc4)c3=N)Oc3ccc4ccccc4c32)cc1OCC (stereo unspecified)	/	/	/	40µM*	/	/
COC(=O)NC1CCC(NC(=O)OC)CC1 (stereo unspecified)	-12%	?	5%	-8%[57.1 µM]	5%	27µM*
COc1ccc(C(NCC(=O)NC(C)c2ccc(Cl)cc2)c2ccccc2)cc1 (stereo unspecified)	-11%	?	/	25µM*	79µM*	1%
Cc1ccc(NC(=S)Nc2cccc3cnccc23)cc1C	?	?	-23%	-34%	-36%	27µM*
Cc1ccc(CNS(=O)(=O)c2ccc3[nH]c4c(c3c2)CCCCC4)cc1	8%	3%	/	-15%	-3%[57.1 µM]	/
COc1ccc(NC(=O)C(NS(=O)(=O)c2cccc3nsnc23)C(C)C)cc1OC (stereo unspecified)	-8%	20%	/	-28%	-38%	/
NS(=O)(=O)c1ccc(N=Nc2c(O)c(C(=O)O)cc3ccccc23)cc1	-25%	?	-25%	?	40µM*	0%
CCN1C(=O)/C(=C2/C=CC=CN2C)OC1=S	-11%	-6%	-4%	-18%	-2%	-19%
CCOC(=O)/C(=N\Nc1ccc(OC)cc1)c1csc(Nc2ccccc2)n1	-5%	-20%	/	40µM*	?	-1%
COc1ccc(CNc2cc(C)ccc2C)c(OC)c1OC	6%	6%	-10%	-28%	-39%	-14%
S=c1[nH]nc(-c2ccc(Br)cc2)n1Cc1ccccc1	?	-21%[57 µM]	-13%	?	?	12µM*
C#CCOCCOCCOCCNc1nc(N2CCN(C(=O)CCCCCCCCCCNC(=O)[C@H](CCCCN)n3cc(C)nn3)CC2)nc(N2CCN(C(=O)CCCCCCCCCCNC(=O)[C@@H]([C@H](C)CC)n3cc(CCCCCN)nn3)CC2)n1	/	/	-15%	/	56µM*	/
COc1cccc(/C=N/Nc2nc(Nc3ccccc3)nc(-n3nc(C)cc3C)n2)c1O	9%	10%	/	?	-29%	-4%
